Compounds with a hit are over-represented: about 6.1% of the library has one in this group of screens.
ERG Ets-DNA blk = inhibitors of human ERG Ets domain-DNA interaction; fluorescence polarization, His-ERG Ets domain / labelled DNA; AID 624246; 370,000 compounds, 0.028% hits; Potency, µM (titrated, usually from 76.9 µM), for inactives: top-dose FP activity, negative = inhibition, hits mostly inhibitors; P11308; active means well fitted inhibition curve with a large enough effect in the polarisation, with a control signal flat; the % refers to the polarisation;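 further: polarization taken with two DNA probes labelled with fluorescein and Texas red; potency means the concentration at half of the fitted maximal effect; % of control where 0% means no effect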
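His-tagged ERG Ets domain (1 uM in the protein solution; 300mM KCl, 50mM Tris-HCl, 1mM EDTA, 1mM DTT, pH 7.5) received compound, then a probe mix of 5 nM fluorescein-DNA and 100nM Texas-615-DNA. Fluorescence polarization was read for both dyes.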
D3 ag = activates the human D3 dopamine receptor. max activation, %. D3R DiscoveRx beta-arrestin cells, luminescence, 90 min. P35462. AID 652048. 410,000 compounds, 0.58% hits; in the data active means max activation above about 30%; further: 0% is about no effect
Target sequence (P35462 whole entry, looked up): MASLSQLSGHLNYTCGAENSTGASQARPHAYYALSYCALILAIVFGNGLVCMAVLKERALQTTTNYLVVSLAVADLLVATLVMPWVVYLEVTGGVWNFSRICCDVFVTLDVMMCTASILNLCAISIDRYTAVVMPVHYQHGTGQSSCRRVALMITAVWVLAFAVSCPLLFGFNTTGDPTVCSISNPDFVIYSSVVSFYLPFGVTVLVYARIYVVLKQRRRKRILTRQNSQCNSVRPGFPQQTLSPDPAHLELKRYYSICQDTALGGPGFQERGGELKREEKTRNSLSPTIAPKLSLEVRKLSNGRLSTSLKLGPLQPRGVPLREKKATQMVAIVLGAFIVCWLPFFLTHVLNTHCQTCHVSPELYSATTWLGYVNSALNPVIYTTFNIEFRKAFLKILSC
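Agonist mode: compounds and dopamine controls were applied to plated cells for 90 min at 37 degrees C after an overnight attachment at 1500 cells/well. Luminescent read-out followed 30 - 60 minutes at room temperature with DiscoveRx detection reagent.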
D1 agonist = activates the human D1 dopamine receptor; activation, % at 2 µM; HEK293 T-REx D1 cells, calcium flux, agonist mode; P21728; 360,000 compounds, 1% hits; in the data active means activation above about 30%; further: 0% is about no effect
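Inducible HEK293 T-REx D1 cells, force-coupled to calcium signalling, were plated at 4000 cells/well with tetracycline and held overnight at 30 C. After no-wash calcium dye loading, compound-evoked calcium rise over 180 s flagged agonists.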
D1 antag = blocks dopamine activation of the human D1 receptor; P21728; HEK293 TREx D1 cells, calcium flux, dopamine EC80; stronger effect = lower value; activity change, negative = inhibition, % at 10 µM; 360,000 compounds, 3.2% hits; AID 504652; in the data active means activity change below about -30%; further: on the % scale 0 is the no-effect control and ±100 the full control effect
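Tetracycline-induced HEK293 T-REx cells with force-coupled D1 receptor were loaded with a no-wash calcium dye. Compound was added after a 10 s baseline and read kinetically for 180 s; EC80 dopamine was then added and calcium flux followed another 180 s.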
D1 PAM = enhances dopamine response at the human D1 receptor; P21728; HEK293 TREx D1 cells, calcium flux, dopamine EC20 potentiation; potentiation, % at 10 µM; 360,000 compounds, 0.036% hits; AID 504651; in the data active means potentiation above about 30%; further: 0% is about no effect
D3 antag = antagonists of human D3 dopamine receptor; P35462; 360,000 compounds, 2.5% hits; D3R cells, DiscoveRx beta-arrestin luminescence, antagonist mode; stronger effect = lower value; max response, negative = inhibition, %; in the data active means max response below about -50%; further: on the % scale 0 is the no-effect control and ±100 the full control effect
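Cells plated overnight at 1500 cells/well, then exposed to library compounds with dopamine controls for 90 minutes at 37 degrees C. DiscoveRx reagent added for 30–60 minutes at room temperature; luminescence read, quantitative HTS format.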
* hit, by the source's call; . = no result shown; ! = not confirmed by another sample.

SMILES	ERG Ets-DNA blk	D3 ag	D1 agonist	D1 antag	D1 PAM	D3 antag
O=C(CSCc1ccc(F)cc1)N1CCc2c([nH]c3ccccc23)C1c1ccc(Cl)cc1 (stereo not given)	-4%	-10	2	-31*	-1	.
Oc1cc2c(cc1C(c1ccc(Br)cc1)N1CCCC1)OCO2 (stereo not given)	8%	-8	11	-6	3	8
CC(C)c1ccc(S(=O)(=O)N2CCN(C(=O)C3CCN(C(=O)c4ccc(F)cc4)CC3)CC2)cc1	7%	5	4	-12	-4	11
Cc1cccn2c(=O)c(/C=N/O)c(NCc3ccccc3)nc12	6%	-21	0	-2	9	-18
CCCN1CCN(CCCNC(=O)C2CCCN(c3nnc(-n4cccc4)s3)C2)CC1 (stereo not given)	2%	-3	1	-3	-1	0
CN(C)c1ccc(/C=C2/C[N+](C)(C)C/C(=C/c3ccc(N(C)C)cc3)C2=O)cc1	101%	-22	.	.	.	-23
CC1CN(C(=O)c2ccc(NS(=O)(=O)c3ccc(C(C)(C)C)cc3)cc2)CC(C)O1 (stereo not given)	-2%	5	35*	-4	-4	4
Cc1ccc(-c2c(C)n3c4c(=O)n(C)c(=O)n(C)c4nc3n2CCO)cc1	-3%	46*	8	-11	-1	.
CCC(C)(C)NC(=O)c1cc(C(=O)OC)cc([N+](=O)[O-])c1	2%	2	-1	-1	-2	0
O=C(CCCN1C(=O)/C(=C\c2cccs2)SC1=S)Nc1ccc(O)cc1	3%	-3	4	-33*	-2	-1
CN(CCC(=O)Nc1ccc(Cl)cc1)Cc1ccccc1	6%	-23	10	-5	-10	-97*
COc1ccc(NC(C)=O)cc1S(=O)(=O)Nc1cccc(S(=O)(=O)NC2=NCCC2)c1	-3%	6	1	-14	0	3
CCCNC(=O)c1ccc(-n2c(-c3ccccc3)cc3c2CCCCC3)cc1	5%	-21	11	-19	-3	.
C/C=C(/CC[C@@H](C)[C@H]1CC[C@H]2C3=CC[C@H]4[C@H](C)[C@@H](O)CC[C@]4(C)[C@H]3CC[C@]12C)C(C)C	.	9	.	.	.	.
O=C(/C=C/c1ccc([N+](=O)[O-])cc1)NCCc1ccc(F)cc1	-4%	8	0	-23	-4	8
O=C1CCC(C(=O)N2CCCC(C(=O)c3ccc4c5c(cccc35)CC4)C2)=NN1 (stereo not given)	-6%	7	2	-33*	-3	5
COc1ccc(S(=O)(=O)N2CCN(Cc3ccc4c(c3)OCO4)CC2)cc1C	-5%	-7	0	-16	-5	.
O=C(C1CCN(c2ncnc3c2nc2n3CCCCC2)CC1)N1CCN(c2cccc(Cl)c2)CC1	-8%	10	7	-31*!	-2	60
COc1cccc(CNC(=O)c2ccc(F)c(S(=O)(=O)N3CCCCC3)c2)c1	.	6	.	.	.	23
O=C(NCc1cc(C(F)(F)F)ccc1F)C1CCC(=O)N(C2CC2)C1 (stereo not given)	1%	14	2	-36*	0	2
COc1cc(C(=O)O/N=C(\N)c2ccncc2)cc(OC)c1OC	.	9	1	-25	-8	-9
CC(C)(C)c1ccc(C(=O)NC(=S)NCc2cccnc2)cc1	10%	2	16	-17	-3	5
Cc1ccc(C2C(C(=O)c3ccco3)=C(O)C(=O)N2c2nnc(C)s2)cc1 (stereo not given)	0%	1	18	-5	14	11
Cc1ccc(C(=O)O)cc1N=Cc1cc(Br)cc(Br)c1O	2%	-24	6	10	-3	-120*
O=C(COc1ccc(Cl)cc1)N1CCN(c2ccc([N+](=O)[O-])c(N3CCCCC3)c2)CC1	9%	-3	3	-31*	-2	21
O=C1C(C2=NC(C(=O)O)C3C(=O)N(c4ccc(Cl)cc4)C(=O)C23)=C(O)c2ccccc21 (stereo not given)	2%	-1	0	-17	1	-16
COc1ccc(C)cc1N/C(N)=N/c1nc(C)cc(C)n1	-1%	1	11	-75*	-6	0

Compound activity as filed in PubChem BioAssay.
